# Measured values as given in paper PMC4336329 (PLoS ONE, 2015).
# In all, about 310,000 compounds went through this assay and about 14,000 (4.5%) showed an effect of 50% or more. Effects have a minus sign here. This excerpt belongs to a sample that is enriched for strong results.
# Molecular target: human ether-à-go-go-related gene (hERG) potassium channel (human, UniProt Q12809)
# Test: primary screen, population patch clamp on CHO cells stably expressing hERG; higher = less effect of the substance
# 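Further: peak tail current of the secondary pulse compared with the same well before compound.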
# human ether-à-go-go-related gene (hERG) potassium channel, sequence (Q12809 whole entry, looked up): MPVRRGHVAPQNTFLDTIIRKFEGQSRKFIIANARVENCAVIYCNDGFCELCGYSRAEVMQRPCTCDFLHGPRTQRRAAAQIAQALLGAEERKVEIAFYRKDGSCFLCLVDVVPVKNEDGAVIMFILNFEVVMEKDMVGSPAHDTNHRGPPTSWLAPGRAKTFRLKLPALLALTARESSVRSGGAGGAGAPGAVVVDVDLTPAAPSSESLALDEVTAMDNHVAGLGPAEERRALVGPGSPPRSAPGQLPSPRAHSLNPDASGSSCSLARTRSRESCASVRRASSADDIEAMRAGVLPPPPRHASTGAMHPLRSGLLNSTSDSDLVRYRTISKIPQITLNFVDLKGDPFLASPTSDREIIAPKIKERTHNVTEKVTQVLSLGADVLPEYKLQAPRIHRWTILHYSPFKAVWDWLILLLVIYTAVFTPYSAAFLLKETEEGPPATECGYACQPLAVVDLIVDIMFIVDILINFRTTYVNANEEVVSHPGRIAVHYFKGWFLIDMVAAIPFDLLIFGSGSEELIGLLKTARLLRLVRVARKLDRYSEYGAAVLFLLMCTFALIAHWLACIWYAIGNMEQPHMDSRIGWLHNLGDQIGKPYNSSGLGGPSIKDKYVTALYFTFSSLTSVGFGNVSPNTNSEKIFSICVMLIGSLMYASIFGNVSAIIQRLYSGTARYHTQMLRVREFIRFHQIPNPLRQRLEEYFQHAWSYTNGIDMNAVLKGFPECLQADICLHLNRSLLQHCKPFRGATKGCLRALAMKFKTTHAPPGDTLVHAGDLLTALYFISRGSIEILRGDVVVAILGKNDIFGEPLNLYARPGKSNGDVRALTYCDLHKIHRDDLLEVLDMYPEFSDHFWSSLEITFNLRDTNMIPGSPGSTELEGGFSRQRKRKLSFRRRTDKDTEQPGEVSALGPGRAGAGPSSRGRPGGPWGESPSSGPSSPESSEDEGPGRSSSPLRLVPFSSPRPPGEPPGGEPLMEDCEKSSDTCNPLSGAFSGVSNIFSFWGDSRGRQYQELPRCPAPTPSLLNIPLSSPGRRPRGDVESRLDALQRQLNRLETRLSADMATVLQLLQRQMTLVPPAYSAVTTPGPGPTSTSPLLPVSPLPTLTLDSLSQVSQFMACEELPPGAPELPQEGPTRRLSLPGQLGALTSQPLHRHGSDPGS
row,SMILES,"hERG current change (%, negative = inhibition) at 10uM [%]"
1,Cn1c(CCN2CCN(c3ccccn3)CC2)nc2cc(NC(=O)COc3ccc(Cl)cc3)ccc21,-22.7
2,O=C(Nc1ccccc1N1CCOCC1)c1ccc2c(c1)C(=O)N(Cc1ccncc1)C2=O,-58.8
3,O=C(Nc1cccc([N+](=O)[O-])c1)c1cccc(C(=O)Nc2cccc([N+](=O)[O-])c2)c1,24.1
4,CC1CCN(S(=O)(=O)c2cn(CC(=O)N3CCN(c4cccc(C(F)(F)F)c4)CC3)cn2)CC1,-54
5,CCCc1cc(C(=O)Nc2ccc(C(=O)OC)cc2)cs1,5.28
6,Cc1ccc(-n2cc(CNCCn3nc(C)cc3C)c(-c3ccc(F)cc3)n2)cc1,-50.8
7,COc1ccc(Cl)cc1NC(=O)CSc1nnc(CN2CCOCC2)n1-c1ccc(Cl)cc1,-46.6
8,N#CC1=C(N)SC(N)=C(C#N)C1CCc1ccccc1,26.4
9,O=C(C1CC1)N1CCN(c2ccc(O)cc2)CC1,-17.3
10,O=C(Nc1cccc(Cl)c1N1CCOCC1)c1ccc(Br)o1,6.64
11,Cc1ccc2nc3c(cc(C(=O)NC4CCCC4)c(=N)n3CCCn3ccnc3)c(=O)n2c1,-58.6
12,COc1ccccc1NC(=O)c1ccc(Cl)c(S(=O)(=O)NCc2ccco2)c1,-37.7
13,Cc1csc2c(NC3CCN(Cc4ccccc4)CC3)ncnc12,-31.8
14,O=C(c1cccc(Cl)c1)N1CCC(c2nc3ccccc3[nH]2)CC1,-38.2
15,COc1cc2c(cc1OC)CN(C(=O)CNC(=O)c1ccc(OC(F)F)cc1)CC2,-52.5
16,COc1cccc(OC)c1C(=O)NC(C)CCc1ccccc1 (centres unmarked),-19.1
17,O=C(/C=C/c1cccc([N+](=O)[O-])c1)Nn1c(-c2ccccc2F)nc2ccccc2c1=O,-23.1
18,Cn1c(=O)c2c(nc(CN3CCOCC3)n2CCN2CCOCC2)n(C)c1=O,3.09
19,Cc1cccc(Nc2ccc(NCc3ccccc3)nn2)c1,-51.8

row,SMILES,"hERG current change (%, negative = inhibition) at 10uM [%]"
1,Cc1ccc2c(c1)N(C(=O)CCC(=O)NCCCN(C)Cc1ccccc1)CCO2,-68.3
2,O=C(Nc1cccc(S(=O)(=O)N2CCOCC2)c1)c1ccc2c(=O)n3c(nc2c1)CCCCC3,-73.3
3,O=C(C1=C[C@@H](c2ccccc2)C[C@@H](OCCCCO)O1)N1CCN(Cc2ccc3c(c2)OCO3)CC1,-55.2
4,O=C(/C=C/c1ccccc1[N+](=O)[O-])OCC(=O)N1CCCC1,12
5,COCCNS(=O)(=O)c1cc(-c2nn(C)c(=O)c3ccccc23)ccc1C,-28.9
6,Nc1ccc(N2CCOCC2)c(Cl)c1,1.49
7,Cc1cc(S(=O)(=O)Nc2ccc(C(=O)NCCCN3CCCC3=O)cc2)ccc1F,8.37
8,Clc1ccc(-c2nc(/C=N/N3CCOCC3)c3ccccn23)cc1,-5.18
9,CCc1ccc(C2CC(c3ccc(Cl)cc3)n3nc(N)nc3N2)cc1 (centres unmarked),-10.3
10,CC(=O)Nc1ccc(SC[C@H](Cc2ccccc2)N2CC[C@@H](O)CCC2=O)cc1,-7.75
11,CN1CCc2nc(NC(=O)COc3ccc4ccccc4c3)sc2C1,-56.2
12,CS(=O)(=O)N(Cc1ccc(C(=O)NN=C2CCCC2)cc1)c1ccccc1,8.63
13,Cc1ccc(S(=O)(=O)NNC(=O)c2cccs2)c(C)c1,14.4
14,O=C(Oc1ccc2ccc(=O)oc2c1)c1ccccc1,14.2
15,CCCCCCCN1CCN=C1Nc1ccccc1,-58
16,Cc1ccc(S(=O)(=O)N2CCC(C(N)=O)CC2)cc1C(=O)NC1CCCCC1,18.9
17,CCOc1ccc(C(=O)NCCN2CCCC2)cc1.Cl,-40.6
18,Cn1c(Cc2ccccc2)nnc1SCC(=O)N1CCN(c2ccccc2)CC1,-14.5
19,O=C(NCCCn1ccnc1)c1cc(S(=O)(=O)N2CCOCC2)ccc1F,26.8

row,SMILES,"hERG current change (%, negative = inhibition) at 10uM [%]"
1,CCOC(=O)N1CCN(c2c(N3CCN(c4cccc(C(F)(F)F)c4)CC3)c(=O)c2=O)CC1,-46.4
2,CN(C)c1ccc(-c2nnc(-c3cccnc3)o2)cc1,7.04
3,CC(C)C(OC(=O)CN1C(=O)c2ccccc2C1=O)C(=O)NC1CCCC1 (centres unmarked),18.7
4,CN1CCN(CC(O)COc2ccc(Cl)cc2)CC1.Cl (centres unmarked),-12.5
5,CC(=O)C(Sc1nn(C)c(=S)s1)C(=O)Nc1ccccc1 (centres unmarked),3.73
6,COCCn1c(SCc2cc(=O)n3cc(C)ccc3n2)nc2ccccc2c1=O,13.7
7,Cc1c(OCC(=O)NCCN2CCOCC2)ccc2c1oc(=O)c1ccccc12,-59.6
8,CN(C)C(=O)CSc1nc(-c2ccccc2)nc2c1CCCC2,-5.09
9,CCCCCCNCc1ccc(Br)cc1.Cl,-61.7
10,Cc1ccc(C)c(NC(=O)CSc2nc(=O)n(CCN3CCOCC3)c3c2CCCC3)c1,-24.2
11,NC1=NC(=Nc2ccc(Cl)cc2)c2ccccc21,-3.81
12,CN1C2CCC1CC(OC(=O)c1ccc(Cl)cc1)C2.Cl (centres unmarked),-48.9
13,O=c1[nH]nc(-c2ccc(F)cc2)cc1Cc1ccccc1,3.89
14,O=C(NCCc1ccccc1)c1ccc2c(c1)OCCCO2,17.4
15,CCCNC(=O)CS(=O)(=O)Cc1nc(-c2ccccc2C)oc1C,3.88
16,Cn1nnnc1Sc1ncnc2scc(-c3ccccc3Br)c12,-4.66
17,Cc1ccc(Cl)cc1NC(=S)N(CCCN1CCOCC1)Cc1ccccn1,-34.3
18,Cc1cccc(OCCCCc2c(C)n[nH]c2C)c1C,9.64
